Laboratory results reported in PubChem BioAssay AID1159580 (chemical genetic matrix, 2015).
The campaign covered roughly 5,500 compounds. About 2,000 (36%) were called active. Roughly 18% stayed inconclusive and do not appear here. Cut-off read from the data, not from the text of the source: active = normalized growth mostly below about 0.91 (no sharp cut-off); inconclusive = no clear call, values can overlap the other calls; inactive = mostly above about 0.92. This is one part of the list.

Test: chemical genetic growth profiling, strain panel (AID 1159580);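 note: tested at 20 µM; growth read once vehicle control cultures reached saturation at 30 °C; 1 = growth at the plate median or of vehicle wells; lower values mean less growth of the strain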
Conditions: growth OD
[1] = S. cerevisiae deletion strains, locus YAL013W, strain DEP1, hits give low values
[2] = S. cerevisiae deletion strains, locus YBR229C, strain ROT2, hits give low values
[3] = S. cerevisiae deletion strains, locus YDL101C, strain DUN1, hits give low values
[4] = S. cerevisiae deletion strains, locus YDL134C, strain PPH21, hits give low values
[5] = S. cerevisiae deletion strains, locus YDR150W, strain NUM1, hits give low values
[6] = S. cerevisiae deletion strains, locus YEL061C, strain CIN8, hits give low values
[7] = S. cerevisiae deletion strains, locus YGR078C, strain PAC10, hits give low values
[8] = S. cerevisiae deletion strains, locus YHR030C, strain SLT2, hits give low values
[9] = S. cerevisiae deletion strains, locus YHR087W, strain rtc3, hits give low values
[10] = S. cerevisiae deletion strains, locus YJL187C, strain SWE1, hits give low values
[11] = S. cerevisiae deletion strains, locus YJR043C, strain POL32, hits give low values
[12] = S. cerevisiae deletion strains, locus YJR075W, strain HOC1, hits give low values
[13] = S. cerevisiae deletion strains, locus YKL190W, strain CNB1, hits give low values
[14] = S. cerevisiae deletion strains, locus YLR039C, strain RIC1, hits give low values
[15] = S. cerevisiae deletion strains, locus YLR058C, strain SHM2 (second series), hits give low values
[16] = S. cerevisiae deletion strains, locus YLR085C, strain ARP6, hits give low values
[17] = S. cerevisiae deletion strains, locus YLR262C, strain YPT6, hits give low values
[18] = S. cerevisiae deletion strains, locus YML094W, strain GIM5, hits give low values
[19] = S. cerevisiae deletion strains, locus YMR219W, strain ESC1, hits give low values
[20] = S. cerevisiae deletion strains, locus YMR263W, strain SAP30, hits give low values
[21] = S. cerevisiae deletion strains, locus YMR307W, strain GAS1, hits give low values
[22] = S. cerevisiae deletion strains, locus YNL153C, strain GIM3, hits give low values
[23] = S. cerevisiae deletion strains, locus YNL298W, strain CLA4 (second series), hits give low values
[24] = S. cerevisiae deletion strains, locus YNL322C, strain KRE1, hits give low values
[25] = S. cerevisiae deletion strains, locus YNR030W, strain Alg12, hits give low values
[26] = S. cerevisiae deletion strains, locus YOL006C, strain TOP1, hits give low values
[27] = S. cerevisiae deletion strains, locus YPL055C, strain LGE1, hits give low values
[28] = S. cerevisiae deletion strains, locus YPL241C, strain CIN2, hits give low values
[29] = S. cerevisiae deletion strains, locus YPR135W, strain CTF4, hits give low values

Measured: normalized growth

O=C(N/N=C\c1c(O)ccc2ccccc12)N/N=C\c1c(O)ccc2ccccc12
inactive: [1] 0.996 | [2] 0.975 | [3] 1.02 | [4] 0.94 | [5] 0.908 | [6] 0.962 | [7] 1.01 | [8] 0.875 | [9] 0.989 | [10] 0.994 | [11] 0.988 | [12] 1.07 | [13] 1.01 | [14] 1.03 | [15] 0.992 | [16] 0.899 | [17] 0.953 | [18] 0.924 | [19] 1.02 | [20] 0.928 | [21] 1.09 | [22] 0.951 | [23] 0.879 | [24] 1.02 | [25] 0.928 | [26] 0.888 | [27] 1.01 | [28] 0.939 | [29] 0.968 | S. cerevisiae strains, strain wild type, hits give low values 0.994

O=C(N/N=C\c1cc(Br)ccc1O)c1ccccc1Oc1ccccc1
active: S. cerevisiae deletion strains, locus YLR113W, strain HOG1, hits give low values 0.694 | S. cerevisiae deletion strains, locus YPL256C, strain CLN2, hits give low values 0.764
inactive: S. cerevisiae deletion strains, locus YAR019C, strain CDC15, hits give low values 0.963 | S. cerevisiae deletion strains, locus YBL105C, strain PKC1, hits give low values 0.976 | S. cerevisiae deletion strains, locus YBR135W, strain CKS1, hits give low values 0.981 | S. cerevisiae deletion strains, locus YBR136W, strain MEC1, hits give low values 0.963 | S. cerevisiae deletion strains, locus YBR160W, strain CDC28, hits give low values 0.973 | S. cerevisiae deletion strains, locus YDL017W, strain CDC7, hits give low values 0.969 | S. cerevisiae deletion strains, locus YDL028C, strain MPS1, hits give low values 0.96 | [3] 0.97 | S. cerevisiae deletion strains, locus YDL108W, strain KIN28, hits give low values 0.971 | S. cerevisiae deletion strains, locus YDL132W, strain cdc53, hits give low values 0.966 | S. cerevisiae deletion strains, locus YDL214C, strain PRR2, hits give low values 0.932 | S. cerevisiae deletion strains, locus YDR052C, strain DBF4, hits give low values 0.97 | S. cerevisiae deletion strains, locus YDR054C, strain cdc34, hits give low values 0.968 | S. cerevisiae deletion strains, locus YDR226W, strain ADK1, hits give low values 0.972 | S. cerevisiae deletion strains, locus YDR477W, strain SNF1, hits give low values 0.943 | S. cerevisiae deletion strains, locus YER123W, strain YCK3, hits give low values 0.879 | S. cerevisiae deletion strains, locus YER133W, strain GLC7, hits give low values 0.955 | S. cerevisiae deletion strains, locus YFL009W, strain cdc4, hits give low values 0.964 | S. cerevisiae deletion strains, locus YFL029C, strain CAK1, hits give low values 0.953 | S. cerevisiae deletion strains, locus YFR003C, strain YPI1, hits give low values 0.969 | S. cerevisiae deletion strains, locus YFR019W, strain FAB1, hits give low values 0.953 | S. cerevisiae deletion strains, locus YFR028C, strain CDC14, hits give low values 0.965 | S. cerevisiae deletion strains, locus YGR040W, strain KSS1, hits give low values 0.942 | S. cerevisiae deletion strains, locus YGR052W, strain FMP48, hits give low values 0.954 | S. cerevisiae deletion strains, locus YGR092W, strain DBF2, hits give low values 0.914 | [8] 0.854 | S. cerevisiae deletion strains, locus YHR079C, strain IRE1, hits give low values 0.885 | S. cerevisiae deletion strains, locus YHR082C, strain KSP1, hits give low values 0.924 | S. cerevisiae deletion strains, locus YHR205W, strain SCH9, hits give low values 0.838 | S. cerevisiae deletion strains, locus YIL147C, strain SLN1, hits give low values 0.949 | S. cerevisiae deletion strains, locus YJL095W, strain BCK1, hits give low values 0.846 | S. cerevisiae deletion strains, locus YJL128C, strain PBS2, hits give low values 0.928 | S. cerevisiae deletion strains, locus YJL157C, strain FAR1, hits give low values 0.955 | S. cerevisiae deletion strains, locus YJR016C, strain ILV3, hits give low values 0.979 | S. cerevisiae deletion strains, locus YJR066W, strain TOR1 (second series), hits give low values 0.901 | S. cerevisiae deletion strains, locus YJR066W, strain TOR1, hits give low values 0.953 | S. cerevisiae deletion strains, locus YKL048C, strain ELM1, hits give low values 0.915 | S. cerevisiae deletion strains, locus YKL067W, strain YNK1, hits give low values 0.923 | S. cerevisiae deletion strains, locus YKL101W, strain HSL1, hits give low values 0.89 | S. cerevisiae deletion strains, locus YKL193C, strain SDS22, hits give low values 0.972 | S. cerevisiae deletion strains, locus YKL203C, strain TOR2, hits give low values 1 | S. cerevisiae deletion strains, locus YLR133W, strain CKI1, hits give low values 0.916 | S. cerevisiae deletion strains, locus YLR403W, strain SFP1, hits give low values 0.927 | S. cerevisiae deletion strains, locus YML070W, strain DAK1, hits give low values 0.888 | S. cerevisiae deletion strains, locus YMR001C, strain CDC5, hits give low values 0.972 | S. cerevisiae deletion strains, locus YMR205C, strain PFK2 (second series), hits give low values 0.919 | S. cerevisiae deletion strains, locus YMR277W, strain FCP1, hits give low values 0.98 | S. cerevisiae deletion strains, locus YNL006W, strain LST8, hits give low values 0.977 | S. cerevisiae deletion strains, locus YNL020C, strain ARK1, hits give low values 0.935 | S. cerevisiae deletion strains, locus YNL161W, strain CBK1, hits give low values 0.982 | S. cerevisiae deletion strains, locus YNL183C, strain NPR1, hits give low values 0.883 | S. cerevisiae deletion strains, locus YNL207W, strain RIO2, hits give low values 0.976 | S. cerevisiae deletion strains, locus YNL222W, strain SSU72, hits give low values 0.969 | S. cerevisiae deletion strains, locus YNL307C, strain MCK1 (second series), hits give low values 0.912 | S. cerevisiae deletion strains, locus YOL078W, strain AVO1, hits give low values 0.98 | S. cerevisiae deletion strains, locus YOL136C, strain PFK27, hits give low values 0.909 | S. cerevisiae deletion strains, locus YOR061W, strain CKA2, hits give low values 0.939 | S. cerevisiae deletion strains, locus YOR119C, strain RIO1, hits give low values 0.97 | S. cerevisiae deletion strains, locus YOR231W, strain MKK1, hits give low values 0.892 | S. cerevisiae deletion strains, locus YOR329C, strain SCD5, hits give low values 0.968 | S. cerevisiae deletion strains, locus YPL031C, strain PHO85, hits give low values 0.94 | S. cerevisiae deletion strains, locus YPL153C, strain RAD53, hits give low values 0.934 | S. cerevisiae deletion strains, locus YPL204W, strain HRR25, hits give low values 0.94 | S. cerevisiae deletion strains, locus YPL209C, strain IPL1, hits give low values 0.974 | S. cerevisiae deletion strains, locus YPR025C, strain CCL1, hits give low values 0.969 | S. cerevisiae deletion strains, locus YPR106W, strain ISR1, hits give low values 0.976 | S. cerevisiae deletion strains, locus YPR111W, strain DBF20, hits give low values 0.947 | S. cerevisiae deletion strains, strain NNK1, hits give low values 0.959 | S. cerevisiae deletion strains, strain TSCII, hits give low values 0.972

Nc1ccccc1C(=O)N/N=C\c1cccc2ccccc12
active: [4] 0.813 | [6] 0.85 | [8] 0.461 | [14] 0.734 | [16] 0.615 | [17] 0.803 | [18] 0.831 | [21] 0.526 | [23] 0.807 | [25] 0.875 | [26] 0.535 | [28] 0.819
inactive: [1] 0.994 | [2] 0.977 | [3] 1.01 | [5] 0.971 | [7] 0.993 | [9] 0.992 | [10] 0.994 | [11] 1.01 | [12] 0.979 | [13] 0.944 | [15] 0.991 | [19] 0.989 | [20] 0.992 | [22] 1.01 | [24] 0.992 | [27] 0.973 | [29] 0.66
